# Assay outcomes: PubChem BioAssay, National Center for Advancing Translational Sciences (NCATS)
# CRE-bla Fsk: CRE-bla signaling modulation under forskolin stimulation. CHO CRE-bla reporter (cAMP response element driving beta-lactamase), forskolin EC10, beta-lactamase ratio. AID 662. Potency, µM (series often up to 38.2 µM), for inactives: at the top dose activity change, negative = inhibition, actives largely listed as activators. actives 2.5% (n = 71,000); active = well fitted activation curve with a large enough effect in the signal ratio, with a control signal flat, not every such curve was filed as active; inconclusive = small, poorly fitted or top-dose-only effect, or effect the other way, or a change in a side signal; the % refers to the signal ratio; also: % of control where 0% means no effect
#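 CRE-bla CHO reporter cells treated with compound titration plus EC10 NKH 477 (water-soluble forskolin), incubated 3 h at 37 °C; CCF4 loading 2 h at room temperature, 460/530 nm emission ratio read, AC50 values derived for positive or negative modulators.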
# p53ts 32C tox: cytotoxicity in p53ts cells at permissive temperature. actives 0.93% (n = 130,000). H1299-p53A138V at 32C, ATP luminescence viability, 24 h. Potency, µM (highest dose often 46.1 µM), for the others: at the top dose activity change, negative = cytotoxicity, most hits filed as cytotoxic;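 also: 0% = DMSO and -100% = full killing by reference compound; nearly all actives have a fitted effect of over 55% in size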
#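 H1299-p53 A138V cells (temperature-sensitive p53) exposed 24 h to up to 46 uM compound at 32C, where p53 is wild-type in conformation. Viability read as ATP luminescence and normalised to DMSO and 100 uM tamoxifen. AC50 fitted with the Hill equation.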
# Peg3 imprint: inducers of genomic imprint erasure in mouse ES cells; actives 0.02% (n = 110,000); mouse ES Peg3-LacZ reporter, beta-gal luminescence, 40 h; Potency, µM (series often up to 60.7 µM), for the others: at the highest dose activity change, positive = activation, hits mostly activators
#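 Readout: BetaGlo luminescence (5 min, room temp) for LacZ from the normally silent maternal Peg3 allele in female Peg3LacZ-Neo ES cells. Cells 300/well, 40 h, 37C, 5% CO2. Data normalized per plate to negative controls.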
# IkB sig inh: inhibitors of IkB signaling in ABC-DLBCL cells. ABC-DLBCL IkBa-CBG/CBR dual luciferase ratio, 4 h; response scale: scaled: untreated 0%, proteasome inhibitor 100%. Potency, µM (titrated, usually from 57.1 µM), without a hit: at the highest dose IkBa stabilization activation. actives 0.04% (n = 110,000). AID 445; active = well fitted curve in the direction sought with a large enough effect in the signal ratio, not every such curve was filed as active; inconclusive = small, poorly fitted or top-dose-only effect, or a change in a side signal; the % refers to the signal ratio;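 also: the direction sought is a rising ratio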
#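 Luminescence ratio of IκBα-fused green versus native red beetle luciferase in OCI-Ly3 cells, 4 h post-doxycycline with compound; red signal alone, scaled from basal (0%) to zero light (-100%), flagged nonspecific or cytotoxic effects.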
# p53ts 39C kill: p53ts cell cytotoxicity, nonpermissive temperature | AID 902 | actives 1.5% (n = 130,000) | Potency, µM (top dose mostly 46.1 µM), for the others: top-dose activity change, negative = cell killing, usual class: cytotoxic | H1299-p53A138V viability at 39C, ATP luminescence, 24 h; also: % is scaled to controls: 0 for no effect and ±100 for the full control effect; nearly all actives have a fitted effect of over 55% in size
# * = called active by the depositor; ? = inconclusive; nt = no result given; ! = not active in a repeat; [ ] = dose if it differs, or a comment. Rows were chosen to be rich in hits. Some 3% of all compounds tested hit in one or more screens of this group. Unless noted, calls follow the shape of the dose curve; as a rule, active = well fitted curve in the direction sought with a large enough effect; inconclusive = small, poorly fitted or top-dose-only effect, or another doubt; inactive = no such curve, though single readings can be large; an effect the other way counts as inactive or inconclusive. Potency is read from the fitted curve at half-maximal effect.
SMILES,CRE-bla Fsk,p53ts 32C tox,Peg3 imprint,IkB sig inh,p53ts 39C kill
Cc1nc(-c2ccc(Cl)cc2)sc1CCNC(=O)C(=O)Nc1ccc2c(c1)OCCO2,nt,-14%,-17%[10.9 µM],1%,-30%
CC1CCN(C(=O)CSc2nnc(NC(=O)Nc3ccccc3)s2)CC1,nt,3%,3%[10.9 µM],14%,-2%
CCCN1CCN(CCCNC(=O)c2cc3c(s2)-c2ccccc2OC3)CC1,nt,-17%,-12%[10.9 µM],?,?
CCN(CC)S(=O)(=O)c1ccc2c(c1)c(=O)c(C(=O)N1CCN(c3ccc(OC)cc3)CC1)cn2C,nt,1%,4%[10.9 µM],3%,22%
Cc1ccccc1NC(=O)Nc1ccc2nc(N3CCN(C)CC3)cc(C)c2c1,nt,-14%,8%[10.9 µM],?,0%
COc1ccc(-c2cc(C(F)(F)F)n3nc(C(=O)N4CCCCC4)cc3n2)cc1,13µM*,9%,-18%,-3%,-5%
CN1C(=O)CSc2ccc(NC(=O)N3CCc4ccccc43)cc21,17%,10µM*,-45%,?,?
CCc1ccc(-n2nnc(-c3nsc(NC(=O)c4ccccc4Cl)n3)c2C)cc1,nt,-1%,-5%[10.9 µM],?,-26%
O=C(COCc1cc(-c2ccc3c(c2)OCO3)on1)Nc1cc(Cl)ccc1O,nt,-3%,nt,nt,nt
Oc1ccc(CN2CCN(Cc3ccccc3)CC2)c2cccnc12,3%,?,-44%,1%,-23%
N#CCSc1nc2scc(-c3cccs3)c2c(=O)n1CCc1ccccc1,2.5µM*,-5%,-10%,2%,4%
CCNc1ncc2nc(-c3cccs3)c(=O)n(C[C@H]3CCCO3)c2n1,?,7%,-4%,-9%[11.4 µM],-6%
N#CCSc1nc2cc(C(=O)N3CCCC3)ccc2c(=O)n1Cc1ccccc1,?,-6%,-24%,-2%,-26%
CC(C)=CCNc1ncnc2nc[nH]c12,0%[7.6 µM],1%[9.22 µM],1%[10.9 µM],0%[11.4 µM],12%[9.22 µM]
CCOC(=O)C(C)Oc1cccc2c(=O)n(CC(=O)Nc3ccc4c(c3)OCCO4)ccc12 (centres undefined),10µM*,4%,-5%,-2%,23%
Cc1nc2nc(-c3ccccc3)cc(=O)n2[nH]1,-1%,16µM*,-89%,10%,13µM*
COC(=O)c1ccc(C2C=C(c3ccc(Cl)cc3)Nc3nc4ccccc4n32)cc1 (centres undefined),nt,8.9µM*,-20%[10.9 µM],?,11µM*
Clc1ccc(Cn2ncc3c(N4CCCC4)ncnc32)cc1,10µM*,2%,-12%,-1%,1%
COCCn1c(=O)c(-c2cc(F)cc(F)c2)nc2cnc(N(C)C)nc21,10µM*,2%,?,1%[11.4 µM],3%
Cc1ccc(Cl)cc1N1CCN(C(=O)CCS(=O)(=O)c2ccc3c(c2)oc(=O)n3C)CC1,nt,6%,7%[10.9 µM],3%,-13%
N#Cc1cccc(-c2nc3cnc(N4CCOCC4)nc3n(C[C@H]3CCCO3)c2=O)c1,?,-2%,-2%,1%[11.4 µM],-2%
CCCOC(=O)Nc1nc2ccccc2o1,0%,10µM*,nt,?,?
COc1ccc(NC(=O)c2sc3nc4c(cc3c2N)CN(Cc2ccccc2)CC4)cc1OC,nt,1%,?,0%,-26%
Fc1ccc(Cc2cn3cc(-c4ccccc4)nc3s2)cc1,nt,3.2µM*,-20%[10.9 µM],?,2.5µM*
CCOc1ccc(-c2cc3nc(C4CCN(C(=O)OC(C)(C)C)CC4)c(C(=O)O)cn3n2)cc1,13µM*,23%,-19%,0%,-1%
SMILES,CRE-bla Fsk,p53ts 32C tox,Peg3 imprint,IkB sig inh,p53ts 39C kill
Cc1cccc(-n2ncc3c(N4CCCC4)ncnc32)c1,?,3.2µM*,-23%,-1%,5µM*
Cc1cc2c(n1-c1ccc(C(=O)NCc3cccc(Br)c3)cc1)CCC(C)C2 (centres undefined),nt,4%,nt,nt,nt
O=C(CCc1ccc(O)cc1)c1c(O)cc(O)cc1O[C@@H]1O[C@@H](CO)[C@@H](O)[C@@H](O)[C@H]1O,-1%,nt,nt,0%[11.4 µM],nt
COc1ccccc1N1CCN(c2nc3ccccc3n3cnnc23)CC1,nt,-5%,-6%[10.9 µM],?,-21%
CC(C)Oc1ccc(C(=O)Nc2nnc3n2CCS3)cc1,nt,?,-69%[10.9 µM],2%,13µM*
O=C(N[C@@H](Cc1ccccc1)C(=O)CCl)OCc1ccccc1,?,4µM*,-30%,?,3.2µM*
Cn1c(C(=O)NCC2CCCO2)cc2c(=O)n3ccccc3nc21 (centres undefined),2.5µM*,-1%,3%,-2%,-3%
COc1ccc(-n2nc3ccc(NC(=O)c4c(OC)cccc4OC)cc3n2)cc1,nt,-1%,14%[10.9 µM],-5%,14%
CC1Cc2nc(SCC(=O)NCc3ccco3)n(Cc3ccccc3)c(=O)c2S1 (centres undefined),10µM*,15%,-16%,2%,13%
COc1ccc(CCNc2nnc(Sc3nnnn3-c3ccccc3)s2)cc1OC,10µM*,-7%,-28%,?,8%
COc1ccccc1NC(=O)c1sc2nc(C)c(C(=O)Nc3ccc(C)cc3C)c(-c3ccccc3Cl)c2c1N,nt,13%,-11%[10.9 µM],1%,32%
COc1cc(/C=C/C(=O)c2cccs2)cc(OC)c1OC,nt,6.3µM*,-31%,nt,?
Cc1ccc2nc(-c3ccc4c(c3)OCCO4)cc(C(=O)O)c2c1,-1%,16µM*,-28%,?,10µM*
CCc1ccc(S(=O)(=O)Nc2cccc(-c3ccc(OC)nn3)c2)s1,nt,-12%,-8%[10.9 µM],?,-9%
N#Cc1c(N)n(CCCN2CCOCC2)c2nc3ccccc3nc12,13µM*,-5%,-8%,-3%,7%
CCOc1ccc(OCc2cccc(C(=O)O)c2)cc1,-7%,2.5µM*,-95%,?,2µM*
CCOc1ccccc1CNC(=O)c1ccc2c(c1)nc1n2CCCCC1,nt,?,-10%[10.9 µM],?,?
COc1cc2c(cc1NC(=O)/C=C/c1cc(OC)c(OC)c(OC)c1)oc1ccccc12,nt,nt,nt,nt,-7%
COc1ccc(C(=O)Nc2ccc(-c3cn4ccsc4n3)cc2)cc1S(=O)(=O)N1CCOCC1,2µM*,9%,-8%,2%,18%
O=c1c(-c2nc3ccccc3o2)c2oc3ccccc3n2c2ccccc12,4µM*,-5%,13%,1%,3%
CCc1ccc(C2=C(C)C(N3CCC(C(=O)Nc4ccc(F)cc4)CC3)=NS2(=O)=O)cc1,nt,?,-10%[10.9 µM],?,10µM*
Cc1ccc(-c2nnn(CC(=O)N3c4ccccc4CCc4ccccc43)n2)cc1,nt,4%,nt,nt,-1%
CCOC(=O)c1ccc(NC(=O)c2cc3c(=O)n(C)c4ccccc4c3n2C)cc1,nt,5%,11%[10.9 µM],?,-15%
CSC(N)=NCCC[C@H](N)C(=O)O,nt,nt,-8%,nt,nt
Cc1ccc2c(c1)C(=O)OC(C(=O)Nc1ncc(Cc3ccccc3Cl)s1)C2 (centres undefined),nt,-1%,-5%[10.9 µM],?,8%
